# Screens (PubChem BioAssay)
# FECH inh – inhibitors of human ferrochelatase. P22830. purified FECH, Ni-mesoporphyrin absorbance 550 nm. calls only at 10 µM (by protocol). 20,000 compounds, 3.3% hits. AID 1671448;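 active = enzyme reaction rate more than 3 SD below the solvent-only control wells on the same plate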;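 also: lower slope than DMSO wells means FECH inhibition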
# Target sequence (P22830 whole entry, looked up): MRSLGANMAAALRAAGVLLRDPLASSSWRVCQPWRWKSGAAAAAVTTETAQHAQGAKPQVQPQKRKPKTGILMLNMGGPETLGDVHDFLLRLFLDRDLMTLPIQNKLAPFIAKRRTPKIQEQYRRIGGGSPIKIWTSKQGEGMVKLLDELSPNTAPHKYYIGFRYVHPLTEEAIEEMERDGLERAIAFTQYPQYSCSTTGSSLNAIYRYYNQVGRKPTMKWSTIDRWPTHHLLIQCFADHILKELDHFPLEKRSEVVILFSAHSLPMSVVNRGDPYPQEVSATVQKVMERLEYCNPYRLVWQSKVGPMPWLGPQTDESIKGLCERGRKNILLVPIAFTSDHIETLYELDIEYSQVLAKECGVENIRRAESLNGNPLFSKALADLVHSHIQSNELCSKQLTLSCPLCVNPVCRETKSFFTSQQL
# * = called active by the depositor; i = inactive; + = active, no number. Only a selection was taken, and hits are over-represented in it overall.
SMILES,FECH inh
Cc1cccc(N(Cc2nc3nc(C)cc(C)n3n2)C(=O)c2ccc(C(C)(C)C)cc2)c1,+
CCc1ccc(NC(=O)Nc2ccc(Sc3c(CC)c(C)nc4ncnn34)cc2)cc1,i
CC(=O)Nc1cccc(-c2csc(CN3CCNCC3)c2)c1,i
CCOc1ccc(NCc2cc(=O)n3[nH]c(NCc4ccccc4)nc3n2)cc1,i
CCCC(=O)Nc1ccc(Sc2c(CCC)c(C)nc3ncnn23)cc1,+
Cc1cc2n(n1)CCC(=O)N2Cc1ccc(C(=O)Nc2c(C)cccc2C)cc1,i
CCc1c(C)cc(C(=O)N2CCn3cncc3C2)c(=O)n1C,i
O=C1CC2(CCN(CCc3ccccc3)CC2)CN1,+
Cc1ccc(C(=O)N2CCc3c(c(C(=O)NCc4ccccc4)nn3C)C2)cc1,+
COc1ccccc1CNC(=O)c1[nH]cnc1C(=O)NCCN(C)C,i
O=C(NCc1cc(=O)[nH]cn1)c1cccc2ccnn12,i
O=C(Nc1ccc2c(c1)OCCO2)N1CCC(n2cnc3cccnc32)CC1,i
CC(=O)Nc1nc2n(n1)C(c1c(F)cccc1Cl)C=C(c1ccc(C)cc1)N2 (stereo not drawn),i
CO[C@H]1CN(c2nccc(CCC(F)(F)F)n2)CC[C@H]1N,i
CC(=O)Nc1ccc(Cl)c(C(=O)NCC2(Cn3cccn3)CC2)c1,i
COc1ccc(CNc2nc3nc(CN4CCC(C)CC4)cc(=O)n3[nH]2)cc1,i
Cc1cc(C)n2nc(CN(c3ccc(F)cc3)S(=O)(=O)c3ccc(Cl)cc3)nc2n1,i
CCc1cc(Sc2ccccc2NC(=O)c2cccc(F)c2)n2ncnc2n1,i
CCCc1cc(Sc2ccc(NC(=O)Nc3cccc(OC)c3)cc2)n2ncnc2n1,+
CCc1nc(OCC(=O)NCCCN2CCCC2=O)c2c(-c3ccc(F)cc3)noc2n1,i
O=C(CN1c2ccc(Br)cc2-c2ccccc2S1(=O)=O)NCC1CCCO1 (stereo not drawn),+
CN(CC(=O)NC1CCCCCCC1)Cc1cc(-c2ccncc2)no1,i
Cc1cccc(N(Cc2nc3nc(C)cc(C)n3n2)C(=O)c2ccco2)c1,i
CC(C)CC(=O)Nc1nc2n(n1)C(c1c(F)cccc1Cl)C=C(c1ccccc1)N2 (stereo not drawn),+
Cc1nnc(NC(=O)N(C)CC2COc3ccccc3O2)s1 (stereo not drawn),i
SMILES,FECH inh
Cc1cccc(N(Cc2nc3nc(C)cc(C)n3n2)C(=O)c2ccccc2C)c1,+
Cc1ccc(C(=O)Nc2nc3n(n2)C(c2ccccc2)C=C(c2ccccc2)N3)cc1 (stereo not drawn),i
Cc1ccc(C(=O)Nc2nc3n(n2)C(c2ccc(F)cc2)C=C(c2ccc(C)cc2)N3)cc1 (stereo not drawn),i
Cc1cc2c(cc1S(=O)(=O)N1CCCC1C(=O)NC1CCCCC1)OCC(=O)N2 (stereo not drawn),i
O=C(NCc1ccccc1)c1nc[nH]c1C(=O)N1CCCCCC1,i
COc1cccc(NCc2cc(=O)n3[nH]c(NCc4ccc(F)cc4)nc3n2)c1,i
COc1ccc(NC(=O)CC(=O)N2CCN(C)C3(CCN(C)CC3)C2)cc1,+
CCCC(=O)N(Cc1nc2nc(C)cc(C)n2n1)c1cccc(Cl)c1,i
CCc1cc(CN(C)C(CC)C(=O)Nc2ccccc2)on1 (stereo not drawn),i
COc1ccc(CNc2nc3nc(CNc4cccc(C(F)(F)F)c4)cc(=O)n3[nH]2)cc1,i
CC(C)NS(=O)(=O)c1ccc2c(c1)CCN2C(=O)CCC(=O)N1CCOCC1,i
CCc1c(C)nc2ncnn2c1Sc1ccc(NC(=O)c2ccccc2C)cc1,+
C[C@@]1(O)CCN(C(=O)Cc2ccc(O)cc2)C[C@@H]1Cc1ccccc1,i
CN(C)c1nc(Nc2ccc(Cl)cc2)c2cnn(-c3ccccc3)c2n1,i
Cc1cc(C)cc(C(=O)Nc2cc(C)nn2-c2ncnc3c2cnn3-c2cccc(Cl)c2)c1,+
COCCNC(=O)CSCc1nc(-c2ccc(F)cc2)no1,i
CC(C(=O)N(C)C)N(C)Cc1cccn1-c1ccccn1 (stereo not drawn),i
COc1ccc(NC(=O)CN2CCCN(Cc3ccccc3)S2(=O)=O)cc1Cl,i
CCCc1cc(=O)n2[nH]c(CNc3ccccc3F)nc2n1,+
Cc1nc2nc(-c3ccccc3)nn2c(Sc2ccccc2NC(=O)C(C)(C)C)c1C,i
CCCNC(=O)c1[nH]cnc1C(=O)NC1CCCCC1,i
COCC1(Cn2cnc(-c3ccccc3)c2-c2cccc3cnccc23)CC1,+
Cc1ccc(N(Cc2nc3nc(C)cc(C)n3n2)C(=O)Cc2ccc(Cl)cc2)cc1,+
CCc1nc2nc(C)c(NC(=O)Nc3cccc(Cl)c3)c(=O)n2[nH]1,i
CN(CCc1cn[nH]c1)CC(=O)Nc1nc2ccccc2[nH]1,i
O=C(Nc1ccccc1Oc1ccccc1)N1C[C@@H]2CNC[C@]2(C(=O)O)C1,i
CC1CN(C(=O)C2CC2)c2cc(S(=O)(=O)Nc3ccc(S(N)(=O)=O)cc3)ccc2S1 (stereo not drawn),i
